Measurements: PMC7862700, “An all-to-all approach to the identification of sequence-specific readers for epigenetic DNA modifications on cytosine”

Columns and labels:
Test in all cases: DAPPL (digital affinity profiling via proximity ligation, sequencing); 10 mM Tris-HCl pH 7.5, 50 mM NaCl, 1 mM DTT, 4% glycerol, room temperature, 30 min; GST-TFs on glutathione beads, 16-mer random dsDNA library, 0.1% formaldehyde crosslink after washing; high values mean tight binding
[1] = biological target: T1, FEV (Homo sapiens, UniProt Q99581 1-238); details: protein: recombinant; tags: N-terminal GST; dsDNA, one strand shown
T1 sequence: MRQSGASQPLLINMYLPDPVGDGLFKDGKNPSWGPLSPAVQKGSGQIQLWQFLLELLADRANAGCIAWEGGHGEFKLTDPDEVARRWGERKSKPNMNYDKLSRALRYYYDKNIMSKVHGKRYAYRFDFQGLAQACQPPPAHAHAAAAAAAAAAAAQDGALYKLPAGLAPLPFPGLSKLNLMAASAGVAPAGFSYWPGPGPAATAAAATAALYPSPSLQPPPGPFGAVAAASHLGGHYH
Outline: (§1)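 GST fusions of human transcription factors were expressed in yeast and captured with glutathione beads. Once given DNA barcodes and pooled alongside a tag-only sample, they were incubated for 30 min at room temperature with 200 nmole of a random double-stranded 16-mer DNA library in Tris/NaCl/DTT/glycerol buffer, then washed, crosslinked (0.1% formaldehyde), proximity-ligated, PCR-amplified and sequenced on an Illumina NextSeq500. The binding signal of each hexamer is its read frequency for a factor divided by its frequency for the tag-only sample.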

[2] = biological target: ETV5 (Homo sapiens, UniProt P41161 1-510); details: protein: recombinant; tags: N-terminal GST; dsDNA, one strand shown
ETV5, sequence (P41161 whole entry): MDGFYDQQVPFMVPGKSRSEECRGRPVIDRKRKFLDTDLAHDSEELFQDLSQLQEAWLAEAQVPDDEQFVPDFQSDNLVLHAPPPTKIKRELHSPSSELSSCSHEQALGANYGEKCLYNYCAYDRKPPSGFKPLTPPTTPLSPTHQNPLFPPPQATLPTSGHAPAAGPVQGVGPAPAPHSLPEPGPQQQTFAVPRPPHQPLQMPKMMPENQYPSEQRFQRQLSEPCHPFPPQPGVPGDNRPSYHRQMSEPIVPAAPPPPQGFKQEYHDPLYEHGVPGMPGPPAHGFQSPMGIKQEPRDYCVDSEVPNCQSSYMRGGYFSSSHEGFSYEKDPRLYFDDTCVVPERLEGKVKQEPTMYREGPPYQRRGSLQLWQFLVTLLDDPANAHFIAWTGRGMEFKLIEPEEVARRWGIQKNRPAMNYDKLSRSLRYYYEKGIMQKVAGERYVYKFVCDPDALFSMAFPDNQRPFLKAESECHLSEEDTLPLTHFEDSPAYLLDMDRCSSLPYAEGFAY
Outline: as §1

[3] = biological target: HSF1 (Homo sapiens, UniProt Q00613 1-529); details: protein: recombinant; tags: N-terminal GST; chain copies: 3; dsDNA, one strand shown
HSF1, sequence (Q00613 whole entry): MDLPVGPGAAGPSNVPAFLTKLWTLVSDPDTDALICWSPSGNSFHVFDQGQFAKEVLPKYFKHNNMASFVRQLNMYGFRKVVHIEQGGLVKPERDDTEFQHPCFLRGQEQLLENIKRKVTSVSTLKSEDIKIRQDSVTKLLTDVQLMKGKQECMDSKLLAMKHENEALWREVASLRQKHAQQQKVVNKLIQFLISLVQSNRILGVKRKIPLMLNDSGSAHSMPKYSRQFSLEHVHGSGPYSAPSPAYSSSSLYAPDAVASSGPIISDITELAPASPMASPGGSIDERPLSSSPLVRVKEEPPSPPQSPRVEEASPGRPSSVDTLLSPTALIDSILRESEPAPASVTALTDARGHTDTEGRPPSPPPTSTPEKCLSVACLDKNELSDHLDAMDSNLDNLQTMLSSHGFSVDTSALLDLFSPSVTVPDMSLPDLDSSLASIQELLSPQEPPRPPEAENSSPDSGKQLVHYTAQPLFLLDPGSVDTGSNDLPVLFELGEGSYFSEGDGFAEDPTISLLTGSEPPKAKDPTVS
Outline: as §1

[4] = biological target: T2, SPIC (Homo sapiens, UniProt Q8N5J4 1-248); details: protein: recombinant; tags: N-terminal GST; dsDNA, one strand shown
T2 sequence: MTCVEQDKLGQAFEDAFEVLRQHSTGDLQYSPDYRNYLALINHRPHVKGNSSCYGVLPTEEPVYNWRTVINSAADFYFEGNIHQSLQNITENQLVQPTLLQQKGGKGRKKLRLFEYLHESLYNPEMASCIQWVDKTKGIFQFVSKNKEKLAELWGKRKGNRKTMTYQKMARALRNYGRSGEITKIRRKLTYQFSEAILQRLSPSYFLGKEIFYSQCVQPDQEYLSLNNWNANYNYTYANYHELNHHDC
Outline: as §1

[5] = biological target: ELF4 (Homo sapiens, UniProt Q99607 1-663); details: protein: recombinant; tags: N-terminal GST; dsDNA, one strand shown
ELF4, sequence (Q99607 whole entry): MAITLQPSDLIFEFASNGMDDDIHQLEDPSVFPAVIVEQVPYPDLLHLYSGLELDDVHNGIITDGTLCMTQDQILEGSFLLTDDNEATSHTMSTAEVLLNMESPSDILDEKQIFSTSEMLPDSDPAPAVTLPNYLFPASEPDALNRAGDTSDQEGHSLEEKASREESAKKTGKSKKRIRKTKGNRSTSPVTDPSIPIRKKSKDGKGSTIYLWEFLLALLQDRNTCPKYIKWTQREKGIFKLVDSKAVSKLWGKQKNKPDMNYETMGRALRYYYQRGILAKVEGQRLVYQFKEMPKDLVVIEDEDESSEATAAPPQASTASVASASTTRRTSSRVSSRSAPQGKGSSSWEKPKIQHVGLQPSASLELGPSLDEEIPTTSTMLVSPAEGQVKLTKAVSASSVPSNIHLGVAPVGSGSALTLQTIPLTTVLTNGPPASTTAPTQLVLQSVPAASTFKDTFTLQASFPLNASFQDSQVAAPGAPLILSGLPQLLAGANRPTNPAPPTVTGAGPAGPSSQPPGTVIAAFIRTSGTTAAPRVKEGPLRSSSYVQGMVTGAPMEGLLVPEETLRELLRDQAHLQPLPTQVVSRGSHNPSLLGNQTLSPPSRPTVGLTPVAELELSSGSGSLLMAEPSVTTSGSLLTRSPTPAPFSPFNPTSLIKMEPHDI
Outline: as §1

[6] = biological target: T3, ELK4 (Homo sapiens, UniProt P28324-2 1-405); details: protein: recombinant; tags: N-terminal GST; dsDNA, one strand shown
T3 sequence: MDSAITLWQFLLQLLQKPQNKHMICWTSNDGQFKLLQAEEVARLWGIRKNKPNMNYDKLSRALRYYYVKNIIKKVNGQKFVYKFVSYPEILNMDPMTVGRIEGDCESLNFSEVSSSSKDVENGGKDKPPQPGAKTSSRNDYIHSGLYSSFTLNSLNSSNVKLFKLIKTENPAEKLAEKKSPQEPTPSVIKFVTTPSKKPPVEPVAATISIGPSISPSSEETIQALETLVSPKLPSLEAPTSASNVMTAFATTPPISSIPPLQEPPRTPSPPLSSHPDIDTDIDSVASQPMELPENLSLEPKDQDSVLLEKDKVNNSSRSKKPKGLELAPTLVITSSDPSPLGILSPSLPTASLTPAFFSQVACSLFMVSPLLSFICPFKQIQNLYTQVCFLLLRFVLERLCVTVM
Outline: as §1

[7] = biological target: T4, ETV2 (Homo sapiens, UniProt O00321 1-342); details: protein: recombinant; tags: N-terminal GST; dsDNA, one strand shown
T4 sequence: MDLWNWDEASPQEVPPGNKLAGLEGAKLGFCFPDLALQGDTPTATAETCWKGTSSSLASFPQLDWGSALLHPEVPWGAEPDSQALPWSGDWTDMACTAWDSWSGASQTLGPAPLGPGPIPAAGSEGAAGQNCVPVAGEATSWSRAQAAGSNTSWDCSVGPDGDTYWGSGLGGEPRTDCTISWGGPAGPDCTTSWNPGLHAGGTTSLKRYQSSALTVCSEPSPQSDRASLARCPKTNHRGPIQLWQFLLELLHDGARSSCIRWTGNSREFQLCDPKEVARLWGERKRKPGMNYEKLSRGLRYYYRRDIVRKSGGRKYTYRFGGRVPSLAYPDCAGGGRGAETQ
Outline: as §1

[8] = biological target: T5, ELF3 (Homo sapiens, UniProt P78545 1-371); details: protein: recombinant; tags: N-terminal GST; dsDNA, one strand shown
T5 sequence: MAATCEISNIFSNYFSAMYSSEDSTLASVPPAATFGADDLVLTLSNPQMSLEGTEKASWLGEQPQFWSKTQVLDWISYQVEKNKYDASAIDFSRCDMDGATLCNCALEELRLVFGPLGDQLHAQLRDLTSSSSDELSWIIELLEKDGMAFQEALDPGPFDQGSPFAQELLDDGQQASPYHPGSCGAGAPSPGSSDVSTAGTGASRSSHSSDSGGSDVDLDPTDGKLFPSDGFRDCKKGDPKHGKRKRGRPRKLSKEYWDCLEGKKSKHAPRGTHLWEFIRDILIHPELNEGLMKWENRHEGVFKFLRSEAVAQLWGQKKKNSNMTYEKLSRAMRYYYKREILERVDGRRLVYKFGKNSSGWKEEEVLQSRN
Outline: as §1

[9] = biological target: CRX (Homo sapiens, UniProt O43186 1-299); details: protein: recombinant; tags: N-terminal GST; dsDNA, one strand shown
CRX, sequence (O43186 whole entry): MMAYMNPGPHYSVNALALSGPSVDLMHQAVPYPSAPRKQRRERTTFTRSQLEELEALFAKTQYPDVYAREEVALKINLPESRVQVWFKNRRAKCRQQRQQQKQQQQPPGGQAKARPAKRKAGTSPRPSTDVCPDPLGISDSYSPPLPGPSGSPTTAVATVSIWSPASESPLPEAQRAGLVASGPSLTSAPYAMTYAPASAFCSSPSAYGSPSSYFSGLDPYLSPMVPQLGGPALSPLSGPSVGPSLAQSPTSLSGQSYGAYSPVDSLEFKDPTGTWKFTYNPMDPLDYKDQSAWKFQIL
Outline: as §1

[10] = biological target: ETV1 (Homo sapiens, UniProt P50549 1-477); details: protein: recombinant; tags: N-terminal GST; dsDNA, one strand shown
ETV1, sequence (P50549 whole entry): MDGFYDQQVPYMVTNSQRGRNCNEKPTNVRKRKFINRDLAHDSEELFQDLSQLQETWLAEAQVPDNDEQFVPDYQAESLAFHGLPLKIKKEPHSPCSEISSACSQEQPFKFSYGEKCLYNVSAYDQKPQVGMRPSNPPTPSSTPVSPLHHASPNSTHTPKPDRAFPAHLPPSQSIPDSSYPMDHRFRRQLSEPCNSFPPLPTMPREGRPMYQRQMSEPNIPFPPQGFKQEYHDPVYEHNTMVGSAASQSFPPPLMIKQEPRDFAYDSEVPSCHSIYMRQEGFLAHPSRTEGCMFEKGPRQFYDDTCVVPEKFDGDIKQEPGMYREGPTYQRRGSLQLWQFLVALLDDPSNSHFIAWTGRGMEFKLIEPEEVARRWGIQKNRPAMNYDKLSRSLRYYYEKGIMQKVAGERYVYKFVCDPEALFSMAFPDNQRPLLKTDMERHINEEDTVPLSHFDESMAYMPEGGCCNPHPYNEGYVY
Outline: as §1

Sequence	binding signal [1]	binding signal [2]	binding signal [3]	binding signal [4]	binding signal [5]	binding signal [6]	binding signal [7]	binding signal [8]	binding signal [9]	binding signal [10]
ATTAAA	1.1 fold enrichment (6-mer frequency, TF over GST control)	1.2 fold enrichment (6-mer frequency, TF over GST control)	1.97 fold enrichment (6-mer frequency, TF over GST control)	1.14 fold enrichment (6-mer frequency, TF over GST control)	1.16 fold enrichment (6-mer frequency, TF over GST control)	1.1 fold enrichment (6-mer frequency, TF over GST control)	1.16 fold enrichment (6-mer frequency, TF over GST control)	1.05 fold enrichment (6-mer frequency, TF over GST control)	2.99 fold enrichment (6-mer frequency, TF over GST control)	1.18 fold enrichment (6-mer frequency, TF over GST control)
TCATAT	1.24 fold enrichment (6-mer frequency, TF over GST control)	1.23 fold enrichment (6-mer frequency, TF over GST control)	1.15 fold enrichment (6-mer frequency, TF over GST control)	1.13 fold enrichment (6-mer frequency, TF over GST control)	1.28 fold enrichment (6-mer frequency, TF over GST control)	1.23 fold enrichment (6-mer frequency, TF over GST control)	1.29 fold enrichment (6-mer frequency, TF over GST control)	1.23 fold enrichment (6-mer frequency, TF over GST control)	1.22 fold enrichment (6-mer frequency, TF over GST control)	1.35 fold enrichment (6-mer frequency, TF over GST control)
TATTGT	1.26 fold enrichment (6-mer frequency, TF over GST control)	1.33 fold enrichment (6-mer frequency, TF over GST control)	1.27 fold enrichment (6-mer frequency, TF over GST control)	1.45 fold enrichment (6-mer frequency, TF over GST control)	1.24 fold enrichment (6-mer frequency, TF over GST control)	1.36 fold enrichment (6-mer frequency, TF over GST control)	1.32 fold enrichment (6-mer frequency, TF over GST control)	1.23 fold enrichment (6-mer frequency, TF over GST control)	1.47 fold enrichment (6-mer frequency, TF over GST control)	1.25 fold enrichment (6-mer frequency, TF over GST control)
AATACA	1.38 fold enrichment (6-mer frequency, TF over GST control)	1.33 fold enrichment (6-mer frequency, TF over GST control)	1.25 fold enrichment (6-mer frequency, TF over GST control)	1.21 fold enrichment (6-mer frequency, TF over GST control)	1.3 fold enrichment (6-mer frequency, TF over GST control)	1.29 fold enrichment (6-mer frequency, TF over GST control)	1.45 fold enrichment (6-mer frequency, TF over GST control)	1.18 fold enrichment (6-mer frequency, TF over GST control)	1.33 fold enrichment (6-mer frequency, TF over GST control)	1.31 fold enrichment (6-mer frequency, TF over GST control)
TGCTTC	2.29 fold enrichment (6-mer frequency, TF over GST control)	2.1 fold enrichment (6-mer frequency, TF over GST control)	1.49 fold enrichment (6-mer frequency, TF over GST control)	2.35 fold enrichment (6-mer frequency, TF over GST control)	1.98 fold enrichment (6-mer frequency, TF over GST control)	2.01 fold enrichment (6-mer frequency, TF over GST control)	2.38 fold enrichment (6-mer frequency, TF over GST control)	2.25 fold enrichment (6-mer frequency, TF over GST control)	1.22 fold enrichment (6-mer frequency, TF over GST control)	2.19 fold enrichment (6-mer frequency, TF over GST control)
TTAATA	1.19 fold enrichment (6-mer frequency, TF over GST control)	1.15 fold enrichment (6-mer frequency, TF over GST control)	2.09 fold enrichment (6-mer frequency, TF over GST control)	1.11 fold enrichment (6-mer frequency, TF over GST control)	1.23 fold enrichment (6-mer frequency, TF over GST control)	1.08 fold enrichment (6-mer frequency, TF over GST control)	1.25 fold enrichment (6-mer frequency, TF over GST control)	1.06 fold enrichment (6-mer frequency, TF over GST control)	3.19 fold enrichment (6-mer frequency, TF over GST control)	1.09 fold enrichment (6-mer frequency, TF over GST control)
ATAGAT	1.15 fold enrichment (6-mer frequency, TF over GST control)	1.11 fold enrichment (6-mer frequency, TF over GST control)	1.42 fold enrichment (6-mer frequency, TF over GST control)	1.2 fold enrichment (6-mer frequency, TF over GST control)	1.17 fold enrichment (6-mer frequency, TF over GST control)	1.13 fold enrichment (6-mer frequency, TF over GST control)	1.19 fold enrichment (6-mer frequency, TF over GST control)	1.13 fold enrichment (6-mer frequency, TF over GST control)	1.49 fold enrichment (6-mer frequency, TF over GST control)	1.19 fold enrichment (6-mer frequency, TF over GST control)
